PubChem BioAssay
Several values for one entry are separate records, joined by “and”; a condition that tells them apart may be missing. Equal values may be shown once. The source holds several records for some structures; these can differ, active in one and inactive in another. Activity calls are given as the source filed them. Unless noted, no rule for the calls is given here.

Experiments:
[1] = resazurin metabolic signal in HepG2 cells – cell-based, resazurin fluorescence, 24 h, PK04 Diversity Set, profiling panel (AID 1172); settings: HepG2 viability, higher = more signal; also: test concentration not given here
[2] = budding yeast growth changes without added modifier – OD600, strain BY4716, 24 h, basal condition, primary screen (AID 1173); settings: S. cerevisiae BY4716 growth, OD600, 24 h; higher = more signal, called active from +8 up or from −8 down
[3] = viability profiling in MM1S myeloma cells – cell-based, resazurin fluorescence, basal, 24 h, PK04 Diversity Set, profiling panel (AID 1174); settings: higher = more signal, called active from +8 up or from −8 down;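 also: MM1S multiple myeloma cell line; test concentration not given here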
[4] = biological target: Dihydroorotate dehydrogenase (quinone), mitochondrial (Plasmodium falciparum (isolate 3D7)) (UniProt Q08210); assay: inhibition of P. falciparum DHODH – biochemical, C-terminal His tag, absorbance 600 nm, primary screen (AID 1175); settings: PfDHODH enzyme, DCIP absorbance 600 nm; higher = more signal, called active from +8 up or from −8 down;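 also: recombinant parasite enzyme with a five histidine tag at its C terminus; test concentration not given here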
Chain of Dihydroorotate dehydrogenase (quinone), mitochondrial (Plasmodium falciparum (isolate 3D7)) (Q08210 whole entry, looked up): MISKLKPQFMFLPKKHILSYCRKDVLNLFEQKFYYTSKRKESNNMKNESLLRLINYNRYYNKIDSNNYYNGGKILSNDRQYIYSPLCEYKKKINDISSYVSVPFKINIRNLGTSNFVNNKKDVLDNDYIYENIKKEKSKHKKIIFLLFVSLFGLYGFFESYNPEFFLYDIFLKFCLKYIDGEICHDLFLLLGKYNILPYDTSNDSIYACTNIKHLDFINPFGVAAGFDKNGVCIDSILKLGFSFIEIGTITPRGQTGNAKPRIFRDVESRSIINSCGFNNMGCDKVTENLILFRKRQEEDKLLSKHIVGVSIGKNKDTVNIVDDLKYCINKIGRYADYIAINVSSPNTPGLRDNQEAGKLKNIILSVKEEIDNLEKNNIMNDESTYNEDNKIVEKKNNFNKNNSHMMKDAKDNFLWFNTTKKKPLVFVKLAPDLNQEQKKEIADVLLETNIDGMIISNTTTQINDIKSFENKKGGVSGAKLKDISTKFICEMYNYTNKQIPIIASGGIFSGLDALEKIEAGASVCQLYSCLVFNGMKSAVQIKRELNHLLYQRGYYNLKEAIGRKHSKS

[5] = inhibition of PAO1 biofilm formation – strain PAO1, LB-PBS medium, absorbance 600 nm, primary screen (AID 1176); also: test concentration not given here; settings: P. aeruginosa PAO1 growth/biofilm, A600, 12 h; higher = more signal
[6] = growth modulation of vineyard yeast isolate – strain RM11-1a, OD600, basal, 24 h, primary screen (AID 1177);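 also: cultures grown under basal conditions with no added stressor; test concentration not given here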; settings: S. cerevisiae RM11-1a growth, OD600, 24 h; higher = more signal, called active from +8 up or from −8 down
[7] = growth of efflux-deficient E. coli DRC39 – strain DRC39, OD650, 24 h, E. coli filamentation inducers, primary screen (AID 1178);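 also: growth measured as culture turbidity by optical density at 650 nm; test concentration not given here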; settings: E. coli DRC39 acrAB, higher = more signal, called active from +8 up or from −8 down
[8] = growth of efflux-deficient E. coli DRC39 – strain DRC39, OD650, 48 h, E. coli filamentation inducers, primary screen (AID 1179);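 also: screen aims at cell division blockers that make cells filament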; settings: E. coli DRC39 delta-acrAB growth, higher = more signal, called active from +8 up or from −8 down
[9] = viability profiling in RPMI8226 myeloma cells – cell-based, resazurin fluorescence, basal, 24 h, PK04 Diversity Set, profiling panel (AID 1180); settings: higher = more signal;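 also: RPMI8826 multiple myeloma cell line at 5000 cells per well; test concentration not given here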
[10] = biological target: E3 ubiquitin-protein ligase XIAP (Homo sapiens) (UniProt P98170); assay: small molecules binding XIAP protein – biophysical, small-molecule microarray, fluorescence 635 nm, primary screen (AID 1181); settings: higher = more signal;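 also: score merges 667 nm emission and signal to noise over triplicate slides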
Chain of E3 ubiquitin-protein ligase XIAP (Homo sapiens) (P98170 whole entry, looked up): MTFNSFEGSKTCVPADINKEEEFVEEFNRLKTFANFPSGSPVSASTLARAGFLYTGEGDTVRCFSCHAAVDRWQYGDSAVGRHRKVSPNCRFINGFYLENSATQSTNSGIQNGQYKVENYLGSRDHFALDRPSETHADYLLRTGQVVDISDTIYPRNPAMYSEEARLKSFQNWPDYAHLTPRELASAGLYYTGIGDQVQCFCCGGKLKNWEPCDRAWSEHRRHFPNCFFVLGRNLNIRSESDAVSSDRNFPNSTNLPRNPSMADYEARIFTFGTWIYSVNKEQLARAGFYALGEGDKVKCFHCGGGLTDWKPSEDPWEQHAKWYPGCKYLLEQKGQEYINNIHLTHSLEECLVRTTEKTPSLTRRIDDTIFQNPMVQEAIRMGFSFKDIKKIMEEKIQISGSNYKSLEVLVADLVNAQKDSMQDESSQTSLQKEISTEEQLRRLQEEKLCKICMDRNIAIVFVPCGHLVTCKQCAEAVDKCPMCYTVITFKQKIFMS

Structure (SMILES) | z-score [1] | z-score [2] | z-score [3] | composite z-score [4] | z-score [5] | z-score [6] | z-score [7] | z-score [8] | z-score [9] | composite z-score [10]
C=CCN(CCCC)C(=O)C(c1cccs1)N(CCOCCO)C(=O)/C=C\C(=O)O (stereo not given) | -0.313 and -1.09 | -0.8 (inactive) and 0.678 (inactive) | -0.0247 (inactive) and -0.0815 (inactive) | -1.49 (inactive) and -0.811 (inactive) | 0.0126 (inactive) and 0.177 (inactive) | -1.34 (inactive) and -1.13 (inactive) | 0.423 (inactive) and 0.0136 (inactive) | 0.629 (inactive) and 0.633 (inactive) | 0.0517 and 0.181 | -0.352 and -0.234
CCOC(=O)c1ccc(NC(=O)O[C@H]2[C@H](OC(=O)Nc3ccccc3)[C@@H](OC(=O)Nc3ccccc3)[C@@H](OC)O[C@@H]2CO)cc1 | -1.97 and -1.75 | 2.09 (inactive) and 0.61 (inactive) | -2.14 (inactive) and -3.07 (inactive) | 0.146 (inactive) and 0.755 (inactive) | 1.94 (inactive) and 1.5 (inactive) | 2.51 (inactive) and 2.87 (inactive) | 0.028 (inactive) and 0.188 (inactive) | -0.343 (inactive) and -0.714 (inactive) | -1.82 and -1.87 | 0.39 and -0.146
Cc1cc2c(nc1C)CCCN2CC(C)ON=C[C@@H](C)[C@H](OCc1ccccc1)C(C)C (stereo not given in full) | -0.524 | -0.0028 (inactive) | -0.567 (inactive) | 0.103 (inactive) | -0.172 (inactive) | 0.776 (inactive) | -0.0901 (inactive) | -0.549 (inactive) | -0.394 | 0.0546
C[C@@H]1CC[C@@H](C(=O)O)N[C@H]1c1ccc(-c2ccco2)cc1 | 0.443 | -0.319 (inactive) | 0.603 (inactive) | 0.268 (inactive) | -0.151 (inactive) | -0.0212 (inactive) | 0.127 (inactive) | -0.551 (inactive) | 0.285 | 0.012
CC(CO)N1C(=O)[C@@H]2C3C(=O)OCCC=C[C@H]3OC23C=CCN(c2ccc4ccccc4c2)C(=O)[C@@H]13 (stereo not given in full) | -0.406 and 0.0336 | 0.425 (inactive) and -0.0343 (inactive) | -0.832 (inactive) and -0.602 (inactive) | -5.1 (inactive) and -0.281 (inactive) | -0.0837 (inactive) and -0.649 (inactive) | 1.44 (inactive) and -0.636 (inactive) | -0.881 (inactive) and -0.593 (inactive) | -0.987 (inactive) and -0.714 (inactive) | -0.406 and -0.233 | 0.172 and 0.232
CCN1C(=O)[C@H]2[C@H]3[C@H](O)[C@H](O)CC(=NOC[C@@H](O)COCc4ccco4)[C@@H]3CC[C@H]2C1=O | -0.113 and -1.03 | 1.31 (inactive) and 0.252 (inactive) | -0.413 (inactive) and -0.696 (inactive) | 0.489 (inactive) and 0.529 (inactive) | -0.601 (inactive) and -0.385 (inactive) | 0.567 (inactive) and 0.24 (inactive) | -0.357 (inactive) and -1.05 (inactive) | -0.463 (inactive) and -0.657 (inactive) | -0.575 and -0.287 | -0.0666 and -0.121
COC(=O)C1=C(C)N(Cc2ccccc2)C2=C3C(=O)CCC[C@@H]3[C@@](O)(C(=O)OC)C(=O)N2[C@@H]1c1ccccc1 | 0.444 and 0.105 | -2.18 (inactive) and -2.94 (inactive) | 0.478 (inactive) and 0.111 (inactive) | -0.13 (inactive) and -0.103 (inactive) | -0.847 (inactive) | -0.387 (inactive) and -0.728 (inactive) | 0.875 (inactive) and 0.548 (inactive) | 0.37 (inactive) and 0.0908 (inactive) | 0.74 and 0.619 | -0.0601 and -0.0118
C=CCN(CCCC)C(=O)C(c1cccs1)N(C(=O)/C=C\C(=O)O)c1c(Cl)cccc1CO (stereo not given) | 0.766 and 0.197 | 0.405 (inactive) and -0.407 (inactive) | -1.21 (inactive) and -0.193 (inactive) | 0.005 (inactive) and 0.0035 (inactive) | 0.991 (inactive) and 0.922 (inactive) | 0.201 (inactive) and 0.0171 (inactive) | 0.591 (inactive) and 0.408 (inactive) | 0.339 (inactive) and 0.354 (inactive) | -0.101 and -0.108 | -0.0857 and -0.0807
C=CCN(Cc1ccccc1)C(=O)C1N(c2ccc(CCO)cc2)C(=O)C2C(C(=O)O)C3C=CC21O3 (stereo not given) | -1.09 and -0.194 | -0.627 (inactive) and -0.3 (inactive) | -0.724 (inactive) and -1.11 (inactive) | 0.79 (inactive) and 0.0901 (inactive) | 0.0279 (inactive) and 0.345 (inactive) | 0.345 (inactive) and -0.744 (inactive) | 0.522 (inactive) and 0.134 (inactive) | 0.0943 (inactive) and -0.178 (inactive) | -0.821 and -0.623 | -0.0629 and -0.365
CC(C)[Si]1(C(C)C)OCc2cc(CCCc3cc4c(c(CCc5ccccc5)n3)[Si](C(C)C)(C(C)C)OC4)nc(CCc3ccccc3)c21 | 0.926 and -0.531 | -15.4 (active) and 0.852 (inactive) | -0.78 (inactive) and -0.186 (inactive) | -0.351 (inactive) and 0.681 (inactive) | 0.35 (inactive) | -0.656 (inactive) and 0.13 (inactive) | 1.87 (inactive) and -0.184 (inactive) | 1.19 (inactive) and -0.0698 (inactive) | 0.583 and -1.16 | -0.0095 and -0.111
CC(C)CON=C1C[C@@H](O)[C@@H](O)[C@@H]2[C@@H]3C(=O)N(c4cccc(Oc5ccccc5)c4)C(=O)[C@@H]3CC[C@H]12 | 0.608 | 0.121 (inactive) | 0.768 (inactive) | -0.564 (inactive) | 0.34 (inactive) | 0.79 (inactive) | 0.85 (inactive) | 0.0947 (inactive) | 1.33 | -0.055
C=C(C)C(=O)OC[C@@H]1CN2[C@@H](CC[C@@H](C)[C@@H]2c2ccc(Br)cc2)C(=O)O1 | 0.726 | -3.12 (inactive) | 0.155 (inactive) | 0.187 (inactive) | 0.936 (inactive) | 0.361 (inactive) | 0.513 (inactive) | 0.682 (inactive) | 0.173 | -0.0326
COC(=O)[C@@]1(Cc2ccccc2)[C@H]2c3cc(C(=O)N(C)C)n(C[C@H](O)CO)c3C[C@H]2CN1C(=O)c1ccccc1 | -0.777 and -0.734 | 0.168 (inactive) and 1.78 (inactive) | -0.939 (inactive) and -0.957 (inactive) | -0.402 (inactive) and 0.547 (inactive) | 1.32 (inactive) and 0.15 (inactive) | 1.03 (inactive) and -0.204 (inactive) | 0.146 (inactive) and -0.785 (inactive) | -0.121 (inactive) and -0.352 (inactive) | -0.205 and -0.62 | 0.333 and 0.107
C=C[C@H](C)[C@@H](O)c1ccc(OCCO)cc1 | 0.0272 and -0.227 | -1.41 (inactive) and -2.08 (inactive) | -0.246 (inactive) and -0.5 (inactive) | 0.14 (inactive) and -0.263 (inactive) | 0.684 (inactive) and 0.486 (inactive) | -0.371 (inactive) and 0.526 (inactive) | -0.748 (inactive) and 0.371 (inactive) | -0.902 (inactive) and 0.418 (inactive) | 0.0577 and -0.603 | 0.074 and 0.18
COC(=O)C1=C2N(Cc3ccccc3)C(C)=C(C(=O)OC)[C@@H](c3ccccc3)N2C(=O)[C@](O)(C(=O)OC)C1 | 1.08 and -0.565 | -0.875 (inactive) and -0.828 (inactive) | 0.7 (inactive) and 0.349 (inactive) | 0.268 (inactive) and -0.608 (inactive) | -0.318 (inactive) and 0.216 (inactive) | -0.321 (inactive) and 0.0615 (inactive) | 0.0099 (inactive) and -0.163 (inactive) | -0.184 (inactive) and -0.224 (inactive) | 1 and -0.272 | 0.0623 and 0.43
CC(CO)N1C(=O)[C@@H]2C3C(=O)OCCC=C[C@H]3OC23C=CCN(Cn2nnc4ccccc42)C(=O)[C@@H]13 (stereo not given in full) | 0.576 and 0.999 | 0.771 (inactive) and 0.283 (inactive) | -0.415 (inactive) and -0.0046 (inactive) | -4.99 (inactive) and -0.478 (inactive) | 0.55 (inactive) and 0.798 (inactive) | 1.07 (inactive) and -0.995 (inactive) | -0.125 (inactive) and 0.0633 (inactive) | -0.214 (inactive) and -0.099 (inactive) | 0.0489 and -0.178 | -0.0448 and -0.21
C=C[C@@H](C)[C@H](O)c1ccc(O)c2ccccc12 | 0.127 and 0.0729 | -8.76 (active) and -8.55 (active) | -0.683 (inactive) and -0.737 (inactive) | -0.94 (inactive) and -0.709 (inactive) | 0.483 (inactive) and 0.79 (inactive) | -0.638 (inactive) and -0.599 (inactive) | 0.479 (inactive) and 0.435 (inactive) | 0.008 (inactive) and 0.189 (inactive) | -0.861 and -0.602 | -0.0893 and 0.0773
